# From PubChem
# Sfp PPTase inh: qHTS Assay for Inhibitors of Bacillus subtilis Sfp phosphopantetheinyl transferase (PPTase); 4'-phosphopantetheinyl transferase ffp (Bacillus subtilis), Q9F4F7; Biochemical Sfp PPTase activity, qHTS; Potency, µM, hits mostly inhibitors; 310,000 tested, 3.5% active;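 further: the enzyme is Sfp with the accession as filed and its product quenches rhodamine fluorescence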
#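 Sfp 15 nM + cpd, 15 min RT; start w/ rhodamine-CoA 5 uM, BHQ-2-YbbR 12.5 uM (final); 50 mM Hepes pH 7.6, 10 mM MgCl2, 0.01% NP-40, 0.01% BSA; read 525/598 nm at 0 and 30 min.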
# Tau fluor counter: Counterscreen qHTS for Inhibitors of Tau Fibril Formation, Fluorescence Polarization; Potency, µM (titrated, usually from 57.7 µM); 280,000 tested, 0.93% active; tau K18 P301L Alexa594 fluorescence, heparin fibrillization; further: nearly all actives have a fitted effect of over 55% in size
#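 Human tau K18 P301L (15 uM unlabeled, 0.24 uM Alexa 594-labeled) in 100 mM sodium acetate pH 7 with 20 uM heparin, 6 hr at 37 C. ThT 30 uM added, 1 hr ambient; Alexa 594 FP and total fluorescence read at 555/632 nm.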
# Tau ThT inhib: qHTS for Inhibitors of Tau Fibril Formation, Thioflavin T Binding; Microtubule-associated protein tau (Homo sapiens), P10636; recombinant tau K18 P301L, heparin-induced fibrillization, ThT fluorescence; Potency, µM (doses to about 57.4 µM), actives largely listed as inhibitors; 270,000 tested, 2.1% active; AID 1460, 2008; further: nearly all actives have a fitted effect of over 55% in size
# Target sequence (P10636 561-689 P618L limits assumed): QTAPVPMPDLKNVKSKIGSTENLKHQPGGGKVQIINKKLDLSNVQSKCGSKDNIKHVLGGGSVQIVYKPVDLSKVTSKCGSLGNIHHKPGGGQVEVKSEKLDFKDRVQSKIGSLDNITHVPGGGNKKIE
#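 Fibril formation assay: tau K18 P301L at 15 uM with trace Alexa 594 label, heparin inducer 20 uM, pH 7 sodium acetate buffer, 37 C for 6 hr; endpoint ThT signal.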
# Tau fibril FP: qHTS for Inhibitors of Tau Fibril Formation, Fluorescence Polarization; Microtubule-associated protein tau (Homo sapiens), P10636; K18 P301L tau heparin fibrillization, Alexa594 FP, 6 h; Potency, µM (doses to about 57.7 µM), most hits filed as inhibitors; 280,000 tested, 0.39% active; AID 1468, 2008; further: nearly all actives have a fitted effect of over 55% in size
#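 Read-out: fluorescence polarization of Alexa 594-labeled tau (0.24 uM), 555 nm excitation, 632 nm emission. Mixtures held 15 uM unlabeled K18 P301L, compound and 20 uM heparin, pH 7 acetate buffer, incubated 6 hr at 37 C.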
# FBPA coupling cs: qHTS Assay for Inhibitors of Fructose-1,6-bisphosphate Aldolase from Giardia Lamblia: Coupling assay counterscreen; 290,000 tested, 0.67% active; activity change, negative = inhibition, % at 58.2 µM, hits read low; coupling enzyme system counterscreen, AmpLite Red fluorescence; in the data active means activity change below about -30%
#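 Compounds tested against the coupling enzymes alone at 57.5 uM final; readout was AmpLite Red fluorescence (525/598 nm) after 20 min at RT.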
# Numbers stand for hits; – = inactive; ? = inconclusive; · = no result given; [ ] = dose if it differs, or a comment. In the library only some 5.2% were active in any assay of this set; here they are far more common. Unless noted, the call rests on the fitted dose curve; in most records, active means well fitted curve in the direction sought with a large enough effect; inconclusive means small, poorly fitted or top-dose-only effect, or another doubt; inactive means no such curve, though single readings can be large; an effect the other way counts as inactive or inconclusive.
SMILES,Sfp PPTase inh,Tau fluor counter,Tau ThT inhib,Tau fibril FP,FBPA coupling cs
Cc1ccc(N/N=C/c2c(O)cc(C)oc2=O)cc1,56.2µM,–,?,–,–
C=C1CCC[C@]2(C)C[C@H]3OC(=O)C(CNCC(C)C)[C@H]3CC12 (stereo not given in full),–,·,·,·,–
COc1cccc(-c2nc3c(C#N)c[nH]n3c2NC2CCCCC2)c1,·,–,–,–,·
O=C1c2cccc3cccc(c23)C(=O)N1OS(=O)(=O)c1ccccc1,–,?,–,?,–
O=C(/C=C/c1ccccc1Cl)Nc1cccc(S(=O)(=O)NC2=NCCCCC2)c1,–,14.1µM[quencher],–,?,–
CS(=O)(=O)c1ccc(Sc2nc3ccccc3s2)c([N+](=O)[O-])c1,–,?,?,–,–
O=C1C=CC(=O)N1Cc1ccccc1,18µM,·,·,·,–
COCc1[nH]nc2c1C(c1c(F)cccc1Cl)C(C#N)=C(N)O2 (stereo not given),?,–,–,–,-39
CC(=O)Oc1ccc2c(c1OC(C)=O)OCC1(O)Cc3c(cc(OC(C)=O)c(OC(C)=O)c3OC(C)=O)C21 (stereo not given),–,?,?,–,–
CCc1ccc2[nH]c(=O)c(C(c3nnnn3CC3CCCO3)N3CCN4CCCC4C3)cc2c1 (stereo not given),35µM,–,–,–,–
COc1ccc(NC(=S)N/C(=N/S(=O)(=O)c2ccc(C)cc2)c2ccccc2)cc1,50µM,–,–,–,–
COC(=O)C1=C(O)/C(=C\c2ccc(CNS(=O)(=O)c3ccc(Cl)cc3)o2)N=C1C,35µM,–,?,–,–
COc1cccc2c1cc1c(=O)n(CC(=O)N3CCN(c4ccc(Cl)cc4)CC3)nc(C)n12,·,–,?,–,·
Cc1nc2sccn2c(=O)c1S(=O)(=O)Nc1cc(C(F)(F)F)ccc1Cl,·,–,–,–,·
CCCn1nnc(NC(=S)NC(=O)C(C)(C)C)n1,50µM,–,–,–,–
COc1ccccc1NC(=O)c1cc2c(-c3ccccc3)nn(-c3ccccc3)c2s1,·,–,–,?,·
Cc1ccc(NC(=O)CSc2ncc3c(n2)-c2ccccc2N(C)S3(=O)=O)c(Cl)c1,·,?,–,–,·
CSc1nc(N(CCO)CCO)c2sc3nc(-c4ccco4)c4c(c3c2n1)CCC4,17.8µM,?,25.1µM,?,–
O=[N+]([O-])c1cccc(C=Nc2cccc3ccccc23)c1O,–,·,·,·,–
COc1ccc(N2CCN(S(=O)(=O)c3csc(C(N)=O)c3)CC2)cc1,·,–,–,–,·
Cc1oc2c(C)c3oc(=O)c(CCC(=O)N4CCCCC4)c(C)c3cc2c1C,·,–,–,–,·
CN(Cc1ccco1)c1ncnc2ccc(-c3cccc(C#N)c3)cc12,?,–,?,–,–
Cc1cccc(C)c1NC(=O)CN(CC(=O)O)CC(=O)O,44.7µM,·,·,·,·
COc1ccc(CNC(=O)Cn2c(SCC(=O)Nc3ccc(C)c(C)c3)nc3ccccc32)cc1,·,–,–,–,·
CCOC(=O)c1c(NC(=O)c2ccoc2C)sc2c1CCC2,25.1µM,–,–,–,–
CC(C)OC(=O)CSc1nc(N)c(C#N)c(-c2ccco2)c1C#N,56µM,?,?,?,–
O=C1c2oc3ccc(Cl)cc3c(=O)c2C(c2ccccn2)N1CCCN1CCOCC1 (stereo not given),25µM,–,?,–,–
Cc1ccc2nsnc2c1NC(=O)c1ccc(-c2cc(Cl)ccc2Cl)o1,28µM,–,?,–,–
